# Results filed as inconclusive are left out. Activity calls are given as the source filed them. Calls follow the shape of the dose curve; as a rule, active = well fitted activation curve with a large enough effect; inconclusive = small, poorly fitted or top-dose-only effect; inactive = no such curve, though single readings can be large or run the other way.
# Assay: qHTS Assay for Agonists of the Relaxin Receptor RXFP1: V1B Hit Validation;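 also: counter-screen in HEK293 cells expressing V1B rather than RXFP1 for selectivity; nearly all actives have a fitted effect of over 65% in size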;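 as to activation: cAMP accumulation with PDE4 inhibitor Ro 20-1724 present during compound exposure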
# Conditions: HEK293 V1B cells, cAMP TR-FRET, 30 min; series mostly up to 115 µM
# Source text: NIH Chemical Genomics Center [NCGC]
# NIH Molecular Libraries Probe Production Centers Network [MLPCN]
# Assay Submitter (PI): Alexander Agoulnik
# The relaxin hormone is involved in the variety of biological functions in normal tissues and diseases. The role of relaxin is well-established in female reproduction and parturition, mammary gland and endometrial development, maintenance of myometrial quiescence during pregnancy. Relaxin signaling through its G protein-coupled receptor (GPCR) RXFP1 results in ECM remodeling through regulation of collagen deposition, cell invasiveness, proliferation and overall tissue homeostasis. […] Recombinant human relaxin (rhRlx) is currently being tested in clinical trials as a protective agent in congestive heart failure, in treating severe preeclampsia, and as an anti-fibrotic agent in systemic sclerosis.
# Upon relaxin binding RXFP1 activation leads to the activation of adenylate cyclase (AC) via Gs. cAMP will activate PKA, which phosphorylates many signaling proteins. Thus, detection of cAMP increase is an easy and reliable indication of relaxin receptor activation. To screen for agonists of the relaxin receptor, a HEK293T cell line stably transfected with RXFP1 was used. RXFP1 activation was assayed by changes in cAMP levels as detected with a time-resolved fluorescence energy transfer (TR-FRET) cAMP detection kit.
# This assay measures activation of a cell expressing […], another GPCR targeted by relaxin, to determine the selectivity of compounds for RXFP1.
# NCGC Assay Protocol Summary:
# This is a cell-based assay for cAMP second messenger response to screen for agonists of the RXFP2 receptor. The assay was conducted in the presence of a PDE4 inhibitor (Ro 20174). The cells were lysed and the cAMP levels were measured with a TR-FRET cAMP kit. Presence of cAMP in the cell lysate disrupts binding between the cryptate-labeled anti-cAMP and d2-labeled cAMP pair, leading to a decrease in the TR-FRET signal. Data were normalized to the controls for basal activity (buffer only) and 100% activity (29 nM porcine relaxin). The EC50 values were determined from concentration-response data modeled with the standard Hill equation
# 1536-well assay protocol for the HEK293 V1B cAMP assay:
# (1) Add 3 ul HEK293 RXFP2 cell culture. 2000 cells/well in DMEM/F12, 10% FBS, 1x Pen/Strep (dispensed offline with MultiDrop Combi).
# (3) Add 23 nl compounds in DMSO solution. Final concentration was 0.5 - 58 uM.
# (4) Incubate 30 min at 37C, 5% CO2.
# (5) Add 1 ul cAMP-d2 in lysis buffer (HTRF cAMP HiRange kit, CisBio).
# (6) Add 1 ul anti-cAMP antibody-cryptate in lysis buffer (HTRF cAMP HiRange kit, CisBio).
# (7) Incubate 30 min at room temperature.
# (6) Detect the assay plate in a ViewLux plate reader (PerkinElmer) with Ex=320 nm, Em1=615 nm and Em2=665 nm.
# Keywords: relaxin, RXFP1, RXFP2, G-protein coupled receptor, cAMP, agonist, high throughput screening, MLSMR, MLSCN, NIH Roadmap, qHTS and NCGC
# Potency is read from the fitted curve at half-maximal effect.
row,SMILES,Potency
1,CC[n+]1ccc(/C=C/c2ccc(N(C)C)cc2)c2ccccc21,inactive
2,Cc1ccccc1OCC(=O)Nc1sc(C(=O)Nc2cccc(C)c2C)c(C)c1C#N,6.15 µM (active)
3,O=C(O)c1ccc(N2C(=O)c3cccc4cccc(c34)C2=O)cc1,74.9 µM (active)
4,Cc1cccc(NC(=O)c2ccccc2NC(=O)C2CCCCC2)c1C,inactive
5,O=C(O)c1ccc(N2C(=O)c3cccc4c(C(=O)O)ccc(c34)C2=O)cc1,47.3 µM (active)
6,CCOc1ccc(NC(=O)CSc2ccc3nnc(-c4cccnc4)n3n2)cc1,38.9 µM (active)
7,O=S(=O)(Nc1ccccc1C(F)(F)F)c1ccc(-c2ccccn2)s1,21.9 µM (active)
8,COC(=O)Cn1cnc2c(C#N)c3n(c2c1=O)CCCCC3,13.8 µM (active)
9,CCCC(=O)Nc1ncnc2c1ncn2[C@@H]1O[C@@H]2COP(=O)(O)O[C@H]2[C@H]1OC(=O)CCC,1.38 µM (active)
10,O=C(COc1ncnc2scc(-c3ccccc3)c12)NCCN1C(=O)CSC1=O,19.4 µM (active)
11,N#CCCSc1ncnc2c1oc1ccccc12,19.4 µM (active)
12,CCc1cc2c(=O)nc3n(c2s1)Cc1ccccc1/C3=C(/O)c1cccc([N+](=O)[O-])c1,3.89 µM (active)
13,COc1ccc(/C=C2/SC(=O)N(CCC(=O)Nc3ccc(C)cc3)C2=O)cc1OC,inactive
14,O=c1c2ccccc2cnn1Cc1n[nH]c(=S)n1-c1ccc(F)c(Cl)c1,21.9 µM (active)
15,COc1ccc(CN2C(=O)c3cccnc3C2=O)cc1S(=O)(=O)NC1CCCCC1C (stereo not given),38.9 µM (active)
16,CCOC(=O)c1sc(NC(=O)CCc2ccc(OC)cc2)nc1C,15.4 µM (active)
17,S=c1nc[nH]c2c1[nH]c1ccccc12,6.9 µM (active)
18,CCNc1nc(NCC)nc(N(C)/N=C/c2ccco2)n1,inactive
19,Cn1c(=O)c2c(ncn2CC(=O)N/N=C/c2cn[nH]c2-c2ccc(F)cc2)n(C)c1=O,21.8 µM (active)
20,CC(C)C(=O)Nc1ccc(Nc2ccccc2)cc1,inactive

row,SMILES,Potency
1,Cc1cc(NC(=O)c2ccccc2F)nc2c1c(=O)oc1ccccc12,21.8 µM (active)
2,Cc1ccc(C(=O)Nc2cccc(C(F)(F)F)c2)cc1NC(=O)c1cnnc2ccccc12,inactive
3,Nc1ncnc2c1ncn2C1OC(CO)C(O)C1O (stereo not given),9.77 µM (active)
4,CCCC(=O)Nc1ncnc2c1ncn2[C@@H]1O[C@@H]2OP(=O)(O)OC[C@H]2[C@H]1OC(=O)CCC,0.868 µM (active)
5,Nc1c(S(=O)(=O)O)cc(NC(=O)c2ccccc2)c2c1C(=O)c1ccccc1C2=O,inactive
6,O=C(O)CNC(=O)c1ccccc1NC(=O)c1ccco1,inactive
7,O=C(Nc1ccccc1C(=O)NCCc1ccccc1)c1ccco1,inactive
8,COc1ccccc1CNS(=O)(=O)c1cc(CN2C(=O)c3cccnc3C2=O)ccc1OC,27.5 µM (active)
9,CCN(CC)S(=O)(=O)c1cccc(N=Nc2c(O)c3ccccc3oc2=O)c1,27.5 µM (active)
10,O=C(Oc1ccccc1)Oc1ccc2c(c1)oc(=O)c1ccccc12,21.8 µM (active)
11,O=C(O)CSc1ccnc2cc(Cl)ccc12,21.8 µM (active)
12,COC(=O)c1c(N2C(=O)CC(Sc3ncccc3C(=O)O)C2=O)sc(C)c1C (stereo not given),inactive
13,CC1CCCN(C(=O)COC(=O)CNC(=O)c2sc3ccccc3c2Cl)C1 (stereo not given),8.68 µM (active)
14,CCCn1c(SCC(=O)Nc2ccc(NC(C)=O)cc2)nc2c1c(=O)n(C)c(=O)n2C,38.9 µM (active)
15,COc1cc(-c2nnc(SCC(=O)N(C)C3CCS(=O)(=O)C3)o2)cc(OC)c1OC (stereo not given),inactive
16,COc1ccc(CN2C(=O)c3cccnc3C2=O)cc1S(=O)(=O)N1CCCCC1C (stereo not given),8.68 µM (active)
17,O=C(Nc1ccccc1C(=O)NCc1ccccc1)c1ccco1,inactive
18,O=C(Nc1ccccc1C(=O)O)c1ccc(NC(=O)C2CC2)cc1,inactive
19,O=C(O)CCNc1ccc(NCCC(=O)O)c2c1C(=O)c1ccccc1C2=O,inactive
20,CC(=O)Nc1ccc(NC(=O)CSc2ccc3nnc(-c4cccnc4)n3n2)cc1,13.8 µM (active)

# From PubChem BioAssay AID492948 (National Center for Advancing Translational Sciences (NCATS), 2010)
